What all share (design): scale not given: direction of the effect not stated beside the values
The target in experiment [1] is Protein translocase subunit SecA (Escherichia coli (strain K12)) (UniProt P10408). Description: Assay to Identify E. coli SecA ATPase Inhibitors. The format is functional. As to conditions: 30 µM.
The target in experiment [2] is T1, Ubiquitin-activating enzyme e1, putative (Leishmania donovani (strain BPK282A1)) (UniProt E9BSI1).
T1 sequence (whole entry): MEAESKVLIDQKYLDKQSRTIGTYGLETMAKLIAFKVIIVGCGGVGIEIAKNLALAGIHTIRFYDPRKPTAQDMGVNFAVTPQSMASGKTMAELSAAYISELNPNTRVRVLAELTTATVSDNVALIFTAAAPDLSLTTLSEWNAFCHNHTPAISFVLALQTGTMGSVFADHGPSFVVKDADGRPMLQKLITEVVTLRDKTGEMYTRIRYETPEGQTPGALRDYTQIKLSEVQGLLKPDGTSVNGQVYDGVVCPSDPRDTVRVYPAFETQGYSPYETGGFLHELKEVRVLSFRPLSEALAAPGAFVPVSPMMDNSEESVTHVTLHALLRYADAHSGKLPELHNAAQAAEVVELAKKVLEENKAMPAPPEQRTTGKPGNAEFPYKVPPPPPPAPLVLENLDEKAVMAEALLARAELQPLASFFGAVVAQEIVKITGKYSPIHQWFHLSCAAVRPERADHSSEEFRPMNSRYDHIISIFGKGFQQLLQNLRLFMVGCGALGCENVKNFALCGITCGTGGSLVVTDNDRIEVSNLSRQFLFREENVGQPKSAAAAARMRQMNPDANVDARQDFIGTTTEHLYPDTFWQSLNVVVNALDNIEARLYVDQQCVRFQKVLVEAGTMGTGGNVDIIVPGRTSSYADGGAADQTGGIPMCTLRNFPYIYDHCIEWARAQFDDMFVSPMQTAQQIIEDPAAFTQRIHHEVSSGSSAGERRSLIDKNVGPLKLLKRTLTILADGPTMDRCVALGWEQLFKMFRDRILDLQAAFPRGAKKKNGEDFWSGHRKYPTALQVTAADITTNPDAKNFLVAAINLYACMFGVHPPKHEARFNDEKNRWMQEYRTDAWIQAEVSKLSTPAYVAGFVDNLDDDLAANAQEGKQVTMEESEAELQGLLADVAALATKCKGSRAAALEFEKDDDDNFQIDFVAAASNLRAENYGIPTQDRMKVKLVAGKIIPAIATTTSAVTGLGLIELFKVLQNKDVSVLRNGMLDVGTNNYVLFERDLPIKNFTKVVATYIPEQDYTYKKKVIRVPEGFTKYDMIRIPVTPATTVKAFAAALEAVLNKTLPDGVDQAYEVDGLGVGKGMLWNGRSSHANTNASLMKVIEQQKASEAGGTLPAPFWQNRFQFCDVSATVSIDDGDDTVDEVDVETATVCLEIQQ
Description: Leishmania donovani Ubiquitin Activating Enzyme (LdE1). The class given is functional. As to conditions: 30 µM.

Experiment [3] has as its target AMP-activated protein kinase, AMPK (Homo sapiens) (UniProt P54646+O43741+P54619+Q9UGJ0+Q9Y478+Q13131+Q9UGI9). Description: AMP-dependent Kinase enzyme assay. An in vitro enzyme assay that detects ADP turnover that is directly proportional to AMPK activity. This uses naive AMPK that is activated during the assay with MK-8722. The class given is functional. The following applies: 30 µM.

Experiment [4] deals with Sialic acid-binding Ig-like lectin 9 (Homo sapiens) (UniProt Q9Y336). The experiment is described as follows: Hs-Siglec9 ALPHAscreen SOP 20170721. The following applies: 10 µM. (In general: Alpha assays give light when donor and acceptor beads are brought close together.)
Chain of Sialic acid-binding Ig-like lectin 9 (Homo sapiens) (Q9Y336 whole entry): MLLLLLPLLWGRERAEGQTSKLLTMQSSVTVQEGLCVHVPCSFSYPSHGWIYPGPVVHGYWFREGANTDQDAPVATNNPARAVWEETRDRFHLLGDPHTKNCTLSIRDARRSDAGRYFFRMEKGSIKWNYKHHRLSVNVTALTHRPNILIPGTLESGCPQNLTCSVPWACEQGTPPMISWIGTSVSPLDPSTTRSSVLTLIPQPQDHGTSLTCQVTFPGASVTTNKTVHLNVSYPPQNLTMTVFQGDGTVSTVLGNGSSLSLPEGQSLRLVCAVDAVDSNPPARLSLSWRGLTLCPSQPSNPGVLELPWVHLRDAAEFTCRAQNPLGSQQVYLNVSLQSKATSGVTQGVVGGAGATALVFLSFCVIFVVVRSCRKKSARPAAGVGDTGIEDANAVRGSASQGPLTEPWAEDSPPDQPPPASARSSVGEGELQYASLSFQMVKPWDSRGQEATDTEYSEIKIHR
The subject of a further experiment is Trypanosoma cruzi. Description: Trypanosoma cruzi phosphomannomutase and mannose-1-phosphate guanylyltransferase assay. The class given is functional. As to conditions: 10 µM.
Experiment [5] concerns the target T2, Arginase-2, mitochondrial (Homo sapiens) (UniProt P78540).
T2 sequence (whole entry): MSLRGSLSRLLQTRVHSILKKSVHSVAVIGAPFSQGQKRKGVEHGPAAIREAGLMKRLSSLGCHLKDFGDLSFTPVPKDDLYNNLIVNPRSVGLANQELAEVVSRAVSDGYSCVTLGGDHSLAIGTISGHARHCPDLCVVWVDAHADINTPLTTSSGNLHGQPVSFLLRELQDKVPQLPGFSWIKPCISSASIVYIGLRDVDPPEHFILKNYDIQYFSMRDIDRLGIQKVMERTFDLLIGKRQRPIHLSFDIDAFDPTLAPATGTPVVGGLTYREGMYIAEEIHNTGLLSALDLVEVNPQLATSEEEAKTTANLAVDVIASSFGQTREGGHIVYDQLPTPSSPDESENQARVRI
The experiment is described as follows: in vitro enzyme assay to detect the production of urea directly proportional to the activity of Arginase II. Further: in the data most compounds retested in dose-response had high values. The format is functional. The following applies: 33.3 µM.

Experiment [6] deals with T3, Proteasome subunit beta (Trypanosoma cruzi) (UniProt O96673).
T3 sequence (whole entry): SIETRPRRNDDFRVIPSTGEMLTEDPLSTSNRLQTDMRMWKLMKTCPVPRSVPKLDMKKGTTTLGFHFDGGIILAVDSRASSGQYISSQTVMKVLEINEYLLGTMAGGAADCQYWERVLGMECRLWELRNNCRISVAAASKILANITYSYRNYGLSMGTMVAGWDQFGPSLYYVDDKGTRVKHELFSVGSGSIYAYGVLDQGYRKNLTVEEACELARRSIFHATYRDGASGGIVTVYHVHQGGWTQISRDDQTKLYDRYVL
Description: Trypanosoma cruzi proteasome chymotrypsin-like activity (TcProtChymo) assay. Further: in the data most compounds retested in dose-response had high values. The class given is functional. As to conditions: 9.37 µM.

The next experiment is filed under the species Homo sapiens. The experiment is described as follows: To identify inhibition of the IFN signalling (Jak-Stat) pathway via expression of an eGFP reporter gene under the control of an IFN-stimulated response element (ISRE) containing MxA promoter. As to conditions: 30 µM. The format is functional.
Experiment [7] concerns the target T4, Tyrosyl-tRNA synthetase, putative (Trypanosoma cruzi (strain CL Brener)) (UniProt Q4DSP6).
T4 sequence (whole entry): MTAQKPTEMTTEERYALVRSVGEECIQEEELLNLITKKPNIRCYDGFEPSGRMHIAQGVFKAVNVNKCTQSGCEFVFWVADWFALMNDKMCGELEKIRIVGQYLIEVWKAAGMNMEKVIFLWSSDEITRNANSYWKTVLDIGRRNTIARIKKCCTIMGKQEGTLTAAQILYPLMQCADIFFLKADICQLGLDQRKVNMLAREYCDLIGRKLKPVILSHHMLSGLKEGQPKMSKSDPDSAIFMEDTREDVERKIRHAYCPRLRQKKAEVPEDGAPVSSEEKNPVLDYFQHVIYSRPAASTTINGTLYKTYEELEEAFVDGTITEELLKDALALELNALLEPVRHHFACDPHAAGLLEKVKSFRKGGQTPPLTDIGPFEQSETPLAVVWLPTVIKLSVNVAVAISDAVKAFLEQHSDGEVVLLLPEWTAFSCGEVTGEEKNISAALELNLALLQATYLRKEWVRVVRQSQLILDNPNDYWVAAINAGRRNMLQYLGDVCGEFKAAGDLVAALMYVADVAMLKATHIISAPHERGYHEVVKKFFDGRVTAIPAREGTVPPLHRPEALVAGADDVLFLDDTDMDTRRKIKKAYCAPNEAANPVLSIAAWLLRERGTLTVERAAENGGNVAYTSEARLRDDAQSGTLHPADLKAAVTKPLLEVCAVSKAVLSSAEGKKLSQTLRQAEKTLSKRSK
Description: Trypanosoma cruzi tyrosyl tRNA synthetase (TcYRS) _High Tyrosine SOP. Further: in the data most compounds retested in dose-response had high values. The following applies: 30 µM. The format is functional.

Experiment [8] has as its target T4, Tyrosyl-tRNA synthetase, putative (Trypanosoma cruzi (strain CL Brener)). The experiment is described as follows: Trypanosoma cruzi tyrosyl tRNA synthetase (TcYRS) SOP. The class given is functional. The following applies: 30 µM.
The target in experiment [9] is Chromo domain-containing protein 1 (Saccharomyces cerevisiae (strain ATCC 204508 / S288c) (Baker's yeast)) (UniProt P32657). Description: ScCHD-1 Enzyme Inhibition Assay. Further: in the data most compounds retested in dose-response had high values. The class given is functional. As to conditions: 30 µM.
Chain of Chromo domain-containing protein 1 (Saccharomyces cerevisiae (strain ATCC 204508 / S288c) (Baker's yeast)) (P32657 whole entry, the tested form may be a part): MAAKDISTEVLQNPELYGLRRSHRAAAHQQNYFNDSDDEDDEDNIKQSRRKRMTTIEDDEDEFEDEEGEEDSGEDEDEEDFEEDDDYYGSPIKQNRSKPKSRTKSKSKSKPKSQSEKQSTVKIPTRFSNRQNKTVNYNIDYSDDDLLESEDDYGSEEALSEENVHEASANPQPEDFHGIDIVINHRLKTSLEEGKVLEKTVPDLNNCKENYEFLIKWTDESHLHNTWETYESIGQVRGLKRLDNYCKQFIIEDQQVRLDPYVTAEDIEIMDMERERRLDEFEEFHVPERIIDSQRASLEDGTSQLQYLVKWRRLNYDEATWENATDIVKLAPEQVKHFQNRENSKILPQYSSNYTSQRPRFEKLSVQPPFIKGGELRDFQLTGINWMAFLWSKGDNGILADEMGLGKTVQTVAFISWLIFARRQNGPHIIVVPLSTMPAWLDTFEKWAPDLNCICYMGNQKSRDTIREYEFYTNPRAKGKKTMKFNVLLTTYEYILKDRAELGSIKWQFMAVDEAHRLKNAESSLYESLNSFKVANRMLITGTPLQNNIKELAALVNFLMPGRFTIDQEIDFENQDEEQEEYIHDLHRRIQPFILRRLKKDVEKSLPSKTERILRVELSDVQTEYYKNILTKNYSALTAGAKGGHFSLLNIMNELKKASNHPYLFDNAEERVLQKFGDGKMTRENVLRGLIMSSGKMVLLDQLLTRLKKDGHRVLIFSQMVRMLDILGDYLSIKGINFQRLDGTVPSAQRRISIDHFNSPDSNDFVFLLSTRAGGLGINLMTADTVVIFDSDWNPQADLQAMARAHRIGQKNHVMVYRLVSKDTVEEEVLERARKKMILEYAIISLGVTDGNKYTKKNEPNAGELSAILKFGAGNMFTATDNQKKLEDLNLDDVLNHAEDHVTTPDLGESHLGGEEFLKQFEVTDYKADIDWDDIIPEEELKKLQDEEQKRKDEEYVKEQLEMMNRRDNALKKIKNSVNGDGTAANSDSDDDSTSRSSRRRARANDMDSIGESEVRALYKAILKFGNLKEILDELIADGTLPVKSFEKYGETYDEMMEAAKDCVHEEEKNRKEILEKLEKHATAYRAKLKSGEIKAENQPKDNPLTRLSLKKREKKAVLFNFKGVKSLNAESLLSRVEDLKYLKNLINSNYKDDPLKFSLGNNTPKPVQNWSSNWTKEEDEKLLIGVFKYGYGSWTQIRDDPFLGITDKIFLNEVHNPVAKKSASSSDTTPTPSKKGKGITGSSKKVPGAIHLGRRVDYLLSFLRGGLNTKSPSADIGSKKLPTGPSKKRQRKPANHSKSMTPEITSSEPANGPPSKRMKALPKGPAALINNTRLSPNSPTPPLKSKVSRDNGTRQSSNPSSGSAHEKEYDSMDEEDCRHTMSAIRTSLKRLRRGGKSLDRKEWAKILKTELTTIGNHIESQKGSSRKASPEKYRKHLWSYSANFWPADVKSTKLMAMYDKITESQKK

For some of these results: Results with a measured potency or affinity are listed apart.

Chain of Protein translocase subunit SecA (Escherichia coli (strain K12)) (P10408 whole entry): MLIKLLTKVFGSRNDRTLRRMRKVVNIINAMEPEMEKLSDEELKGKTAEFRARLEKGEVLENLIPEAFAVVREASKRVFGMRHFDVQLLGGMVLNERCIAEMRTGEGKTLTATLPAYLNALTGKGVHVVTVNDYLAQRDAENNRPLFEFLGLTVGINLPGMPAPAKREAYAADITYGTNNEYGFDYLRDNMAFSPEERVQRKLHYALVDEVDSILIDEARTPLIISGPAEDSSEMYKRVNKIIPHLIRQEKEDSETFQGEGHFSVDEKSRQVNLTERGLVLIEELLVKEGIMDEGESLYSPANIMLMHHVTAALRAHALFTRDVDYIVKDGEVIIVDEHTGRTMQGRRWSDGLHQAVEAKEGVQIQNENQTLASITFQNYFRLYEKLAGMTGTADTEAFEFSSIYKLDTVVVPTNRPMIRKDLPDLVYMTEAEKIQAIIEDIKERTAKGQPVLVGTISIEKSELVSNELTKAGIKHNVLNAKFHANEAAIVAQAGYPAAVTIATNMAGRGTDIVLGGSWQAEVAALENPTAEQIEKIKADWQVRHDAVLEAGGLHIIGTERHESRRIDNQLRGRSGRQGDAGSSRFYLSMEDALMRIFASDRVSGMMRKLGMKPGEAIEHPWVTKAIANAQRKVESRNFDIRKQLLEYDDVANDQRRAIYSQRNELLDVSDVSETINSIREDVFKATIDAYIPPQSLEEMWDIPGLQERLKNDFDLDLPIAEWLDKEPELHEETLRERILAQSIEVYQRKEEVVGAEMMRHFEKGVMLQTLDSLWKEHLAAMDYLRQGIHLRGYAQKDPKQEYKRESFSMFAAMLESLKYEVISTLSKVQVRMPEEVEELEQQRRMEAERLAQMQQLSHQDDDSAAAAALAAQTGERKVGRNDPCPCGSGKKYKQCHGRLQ

For the compound `COc1ccc(CS(=O)(=O)CC(=O)NCc2ccccc2F)cc1F`, the Percent Effect in experiment [1] is -3.22%; in [2] it was 7.89%; in experiment [3], 5.57%; in experiment [4], -2.07%; in the experiment with Trypanosoma cruzi it was -2.63%; in [5], 8.28%. Moreover, the Percent Effect in experiment [6] is 17.2%; in the experiment filed under Homo sapiens, -0.495%; in experiment [7], 4.25%; in experiment [8], 5.2%; in experiment [9], -2.98%.

As to `O=C(c1cccc2c1OCO2)N1CCCC1Cn1cccn1` (stereo unspecified), the Percent Effect in [1] is -4.17%; in experiment [2], -2.6%; in experiment [3], 1.97%; in [4], 4.11%; in the experiment with Trypanosoma cruzi it was -1.47%; in [5], -1.9%. For the same compound, the Percent Effect in [6] is 6.55%; in the experiment listed under Homo sapiens it was 14.8%; in experiment [7] it was 3.81%; in experiment [8], 9.41%; in [9], -8.43%.

For the compound `Cc1nn(C)c(C)c1C1CCCN1C(=O)c1ccc(CN(C)C)cc1` (stereo unspecified), the Percent Effect in [1] is -0.183%; in experiment [2], 21.6%; in experiment [3] it was 2.25%; in experiment [4], -4.88%; in the experiment on Trypanosoma cruzi, 2.14%; in experiment [5] it was 0.554%. The Percent Effect in [6] was 11.1%; in the experiment filed under Homo sapiens, 11.4%; in experiment [7] it was -20.8%; in experiment [8], 23.2%; in experiment [9], -6.46%.

Consider `c1ccc2cc(OCCN3CCOC(Cn4cncn4)C3)ccc2c1` (stereo unspecified), for which the Percent Effect in experiment [1] is -4.49%; in experiment [2] it was 6.33%; in experiment [3], -0.381%; in experiment [4], 14%; in the experiment with Trypanosoma cruzi, 2.77%; in [5] it was -1.5%. Moreover, the Percent Effect is 10.3% in [6]; 5.72% in the experiment filed under Homo sapiens; 4.17% in experiment [7]; 10.1% in experiment [8]; -6.36% in experiment [9].

Take `CC(C)CCN1CN=C(NS(=O)(=O)c2ccc(F)cc2)NC1`: the Percent Effect in [1] was -1.41%; in [2] it was 6.67%; in [3], 4.23%; in experiment [4], 1.92%; in the experiment with Trypanosoma cruzi, -1.38%; in experiment [5], -9.33%. Further, the Percent Effect in experiment [6] was 9.61%; in the experiment listed under Homo sapiens it was -4.88%; in experiment [7], 5.29%; in experiment [8], 10.3%; in experiment [9], -8.81%.

In the case of `O=C(CCC(=O)N1CCCC1c1cccs1)N1CCc2sccc2C1` (stereo unspecified), the Percent Effect in experiment [1] was 1.64%; in experiment [2] it was -8.11%; in experiment [3] it was -5.22%; in experiment [4], 4.27%; in the experiment with Trypanosoma cruzi, 5%; in experiment [5], -1.6%. Besides, the Percent Effect is 3.42% in experiment [6]; 19.6% in the experiment listed under Homo sapiens; 3.45% in experiment [7]; 3.7% in experiment [8]; -5.21% in experiment [9].

For `COC[C@@]12CCO[C@@H]1CCN(Cc1ccccc1F)C2`, the Percent Effect in experiment [1] is -2.12%; in experiment [2], 11%; in experiment [3], -5.09%; in experiment [4], 8.1%; in the experiment on Trypanosoma cruzi it was 5.75%; in [5], -2.79%. Moreover, the Percent Effect in experiment [6] is 10.5%; in the experiment filed under Homo sapiens, 3.87%; in [7], 4.17%; in experiment [8], 8.64%; in [9] it was -4.87%.

As to `COc1c(CNC(c2ccc(F)cc2)C(C)(C)C)c(C)nn1C` (stereo unspecified), the Percent Effect in experiment [1] is -1.68%; in experiment [2] it was 5.26%; in experiment [3], -4.48%; in experiment [4], 2.41%; in the experiment on Trypanosoma cruzi it was -6.01%; in [5] it was -7.28%. Also, the Percent Effect in [6] is 4.84%; in the experiment filed under Homo sapiens, 30.8%; in [7], 0.49%; in experiment [8], -4.88%; in experiment [9], -5.33%.

On to `Cn1ccnc1CN1CCN(Cc2ccccc2C#N)CC1`, for which the Percent Effect in experiment [1] was -5.61%; in experiment [2], 18.4%; in experiment [3], -14.9%; in experiment [4], 6.65%; in the experiment with Trypanosoma cruzi, 2.52%; in experiment [5], -0.719%. In addition, the Percent Effect in [6] is 6.34%; in the experiment filed under Homo sapiens it was 5.87%; in experiment [7], 12.3%; in experiment [8], 18.5%; in experiment [9], -9.79%.

`Cc1cc(C)n(CC(=O)N2CCC(NS(=O)(=O)c3ccccc3)CC2)n1`: the Percent Effect is -0.375% in experiment [1]; 13.2% in [2]; 4.71% in [3]; 6.53% in experiment [4]; -1.32% in the experiment on Trypanosoma cruzi; 0.383% in [5]. Moreover, the Percent Effect in [6] was 4.84%; in the experiment filed under Homo sapiens, 15.1%; in experiment [7], 1.47%; in experiment [8], 7.32%; in experiment [9], -3.29%.

In the case of `Cn1cc(CN2CCC3(C2)CN(Cc2ccsc2)C3)cn1`, the Percent Effect in experiment [1] is -5.1%; in experiment [2], 2.6%; in [3], -2.26%; in [4], 5.86%; in the experiment with Trypanosoma cruzi, 3.64%; in experiment [5] it was 1.38%. In addition, the Percent Effect is 10.5% in [6]; -4.61% in the experiment listed under Homo sapiens; 3.23% in experiment [7]; 8.64% in experiment [8]; 1.08% in experiment [9].

Source of the values: ChEMBL document CHEMBL3988442, “University of Dundee, Small-Polar-MMV Screening Library” (2021).
